In the library only some 1.3% were active in any assay of this set; here they are far more common.
AGP1-GFP MLPCN – yeast TOR pathway AGP1-GFP modulation; S. cerevisiae AGP1-GFP multiplex flow cytometry, 3 h; GFP as percent of DMSO wells; hit rate 0.02% among 320,000; GFP response vs DMSO, % at 10 µM;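 active = GFP response relative to DMSO above a set limit, near screen average plus 3 SD, cut at about 150% in these data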;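 also: median GFP channel fluorescence of the gated AGP1 strain per well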
MEP2-GFP yeast – yeast TOR pathway MEP2-GFP modulation; hit rate 0.51% among 330,000; S. cerevisiae MEP2-GFP strain, flow cytometry GFP, 3 h; 100% = DMSO control level; GFP response vs DMSO, % at 10 µM;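 active = GFP response versus DMSO above a set limit, roughly screen mean plus 3 SD, cut at about 180% in these data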;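 also: median GFP fluorescence of the barcode-gated MEP2-GFP cells per well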
RPL19A TOR yeast – modulators of TOR pathway RPL19A-GFP in S. cerevisiae; S. cerevisiae RPL19A-GFP strain, flow cytometry, 3 h; active compounds read low; percent response vs DMSO, % at 10 µM; hit rate 0.3% among 330,000;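 active = percent response vs DMSO below 50%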;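 also: median channel GFP fluorescence of the barcoded RPL19A-GFP strain; lower means less RPL19A-GFP as with rapamycin TOR inhibition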
LAP4-GFP MLPCN – alters LAP4-GFP fluorescence in TOR pathway yeast screen; S. cerevisiae LAP4-GFP multiplex, flow cytometry GFP, 3 h; median GFP as percent of DMSO wells; GFP response vs DMSO, % at 10 µM; hit rate 0.34% among 320,000; AID 2023;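 active = GFP response vs DMSO above a set limit, about the screen mean plus 3 SD, cut at about 150% in these data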
CIT2 TOR yeast – modulators of TOR pathway CIT2-GFP in S. cerevisiae | AID 2029 | GFP response vs DMSO, % at 10 µM | hit rate 0.065% among 320,000 | S. cerevisiae CIT2-GFP strain, flow cytometry, 3 h; 100 means same as DMSO wells;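 active = GFP response relative to DMSO above a set limit, near the screen mean plus 3 SD, cut at about 150% in these data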;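 also: ratio of well median GFP fluorescence to mean of DMSO wells on the plate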
Efflux pump mplx – antifungal efflux pump inhibition, Nile Red retention; AID 485275; inhibition, % at 10 µM; S. cerevisiae Candida pump triplex; hit rate 0.44% among 330,000;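 active = plate passing quality check with inhibition over a set limit, or well fluorescence over plate mean plus 4 SD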;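 also: Nile Red retained in pooled yeast measured as flow cytometry median fluorescence; higher means more Nile Red kept so more efflux inhibition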
LAP4-GFP pick2 – yeast LAP4-GFP modulation, second cherry pick; shares compounds with LAP4-GFP MLPCN; S. cerevisiae LAP4-GFP strain, flow cytometry GFP, 3 h; hit rate 20% among 590; GFP response vs DMSO, % at 10 µM;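 active = GFP signal as percent of the solvent control above about 150%, meaning raised reporter expression, limit read from the data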
MEP2-GFP pick2 – reconfirmed MEP2-GFP TOR pathway modulator in yeast; shares compounds with LAP4-GFP MLPCN; S. cerevisiae MEP2-GFP strain, flow cytometry GFP, 3 h; GFP response vs DMSO, % at 10 µM; hit rate 10% among 590;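 active = GFP signal above 150% of the solvent control wells, that is a rise of more than half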;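 also: median channel GFP fluorescence of all gated yeast cells per well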
RPL19A-GFP pick2 – second confirmation of modulators of TOR reporter RPL19A-GFP in yeast. hit rate 3% among 590. GFP response vs DMSO, % at 10 µM. shares compounds with LAP4-GFP MLPCN. AID 2623. S. cerevisiae RPL19A-GFP strain, flow cytometry GFP, 3 h; active compounds read low; 100% means same as DMSO wells;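 active = under 65% GFP response relative to DMSO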;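 also: median GFP channel fluorescence per well over the all cells gate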
CIT2 GFP CP2 – yeast CIT2-GFP TOR reporter modulation, second cherry pick. shares compounds with LAP4-GFP MLPCN. S. cerevisiae CIT2-GFP strain, flow cytometry GFP, 3 h; DMSO control wells read 100%. GFP response vs DMSO, % at 10 µM. hit rate 8% among 590. AID 2624;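 active = GFP response vs DMSO above about 150%, limit read from the data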;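 also: median green fluorescence per well over all gated yeast cells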
AGP1-GFP pick2 – yeast AGP1-GFP TOR reporter modulation, second cherry pick; S. cerevisiae AGP1-GFP strain, flow cytometry GFP, 3 h; 590 tested, under 10 active; percent response vs DMSO, % at 10 µM; AID 2643; shares compounds with LAP4-GFP MLPCN;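 active = over 150 percent of DMSO response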;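 also: median GFP channel fluorescence over all cells without mother daughter split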
s288c autofluor – compound is autofluorescent in yeast s288c cells | shares compounds with LAP4-GFP MLPCN | S. cerevisiae s288c, 520 nm autofluorescence, flow cytometry, 3 h; active compounds read high; zero means same as solvent-only cells | fluorescence change (kMESF span) at 33 µM | 610 tested, under 10 active | AID 2757;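 active = fluorescence span over the dose series, or activity score, above about 33, limit read from the data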
A number is an active result; i = inactive; ? = inconclusive; nt = no result given; [ ] = another dose, or the depositor's remark.

SMILES	AGP1-GFP MLPCN	MEP2-GFP yeast	RPL19A TOR yeast	LAP4-GFP MLPCN	CIT2 TOR yeast	Efflux pump mplx	LAP4-GFP pick2	MEP2-GFP pick2	RPL19A-GFP pick2	CIT2 GFP CP2	AGP1-GFP pick2	s288c autofluor
Cc1sc2ncnc(SCC(=O)NC3CC3)c2c1C	i	i	i	i	i	i	nt	nt	nt	nt	nt	nt
COc1cc2[nH]c(C(=O)N3CCN(c4ccccc4F)CC3)cc2c(OC)c1OC	i	i	i	i	i	i	nt	nt	nt	nt	nt	nt
O=C(Cn1cccc1C(=O)c1ccccc1)NCCC1=CCCCC1	i	i	i	i	i	i	i	i	i	i	i	nt
CN(C(=O)COC(=O)/C=C/c1cccs1)C1CCCCC1	i	i	i	i	i	i	nt	nt	nt	nt	nt	nt
COc1cc(S(=O)(=O)Nc2cccc3cn[nH]c23)c(OC)cc1C	i	i	i	i	167	i	i	i	i	i	i	nt
C=CC[C@@H](CC(=O)OC(C)(C)C)C(=O)OC[C@@H]1CCCN1C(=O)[C@@H](CC=C)CC(=O)N[C@H](CO)Cc1ccccc1	i	i	i	198	i	i	i	i	i	i	i	nt
COc1ccc(-c2cc(C)no2)cc1S(=O)(=O)N1CCCN(Cc2ccc(F)cc2)C1	i	i	i	i	i	i	i	i	i	i	i	nt
COCCNC(=O)c1cc2c(=O)n3cccc(C)c3nc2n(Cc2ccncc2)c1=N	?	?	?	?	?	i	nt	nt	nt	nt	nt	nt
CC(=O)Oc1ccc(N2C(=O)C3C4C=CC(O4)C3C2=O)cc1 (configuration not stated)	i	i	i	i	i	i	nt	nt	nt	nt	nt	i
CCN1CCN(C(=O)c2ccc(C)c(S(=O)(=O)Nc3cccc(C)c3)c2)CC1	i	i	i	i	166	i	i	i	i	i	i	nt
CC(C)NC(=O)CN1C(=O)CSc2ccc(S(=O)(=O)N3CCCC3)cc21	i	i	i	i	i	i	nt	nt	nt	nt	nt	nt
COc1ccc([N+](=O)[O-])cc1NC(=O)c1ccc(N2C(=O)CCC2=O)cc1	i	i	i	i	i	i	nt	nt	nt	nt	nt	nt
COc1cc(C=C(c2nc3ccccc3s2)c2nc3ccccc3s2)ccc1O	i	i	i	i	i	i	nt	nt	nt	nt	nt	nt
O=C(COc1ccc2ccc(=O)oc2c1)N1CCN(c2ccccc2)CC1	i	i	i	i	i	i	nt	nt	nt	nt	nt	nt
COc1ccc(NS(=O)(=O)c2cn(C)cn2)c(OC)c1	i	i	i	i	i	i	nt	nt	nt	nt	nt	nt
COc1ccc(Oc2ncc(CN3CCN(c4ccccc4)CC3)s2)cc1	i	i	i	i	i	i	nt	nt	nt	nt	nt	nt
CCc1nc2ccccc2c(=O)n1NC(=O)c1c(O)c2cccc3c2n(c1=O)CCC3	i	i	i	i	i	i	i	i	64	i	i	i
COC(=O)CCC(=O)OC1(C)C(=O)C2=COC(c3ccc(OC)cc3)=CC2=C(Br)C1=O (configuration not stated)	i	i	39	i	i	i	151	i	i	i	i	i
O=C(Nc1ccc(Cl)cc1Cl)c1cccc(N2C(=O)C=CC2=O)c1	i	i	i	184	i	i	nt	nt	nt	nt	nt	i
S=c1[nH]nc(-c2ccccc2)n1/N=C/C=C/c1ccco1	i	i	i	i	i	i	nt	nt	nt	nt	nt	nt
CN1CCC(N(C)C(=O)COc2ccccc2Cl)CC1	i	i	i	i	i	i	nt	nt	nt	nt	nt	nt
CCN(C(=O)COC(=O)CSc1ccc(C(N)=O)cc1[N+](=O)[O-])C1CCCCC1	i	i	i	i	i	i	nt	nt	nt	nt	nt	nt
Cc1cccc(C(=O)OC(C)C(=O)N2CCc3ccccc3C2)c1C (configuration not stated)	i	i	i	i	i	i	nt	nt	nt	nt	nt	nt
CCc1nc2ccccc2c(=O)n1NC(=O)c1c(O)c2ccccc2n(CC)c1=O	i	i	i	i	i	i	i	224	42	168	i	i
CCCC1(c2ccccc2)NC(=O)N(CC(=O)NCc2ccc(OC)cc2)C1=O (configuration not stated)	i	i	i	i	i	i	nt	nt	nt	nt	nt	nt
SMILES	AGP1-GFP MLPCN	MEP2-GFP yeast	RPL19A TOR yeast	LAP4-GFP MLPCN	CIT2 TOR yeast	Efflux pump mplx	LAP4-GFP pick2	MEP2-GFP pick2	RPL19A-GFP pick2	CIT2 GFP CP2	AGP1-GFP pick2	s288c autofluor
C/C(=N\NS(=O)(=O)c1ccc([N+](=O)[O-])cc1)c1ccc(NC(=O)c2ccco2)cc1	i	i	i	i	i	i	i	i	i	i	i	nt
COC(=O)[C@@]1(C)[C@H]2C(=O)N(C)C(=O)[C@H]2[C@H]2CN(C)C(=NC3CCCCC3)N21	nt	nt	nt	nt	nt	i	nt	nt	nt	nt	nt	nt
COc1ccc(CNC(=O)C2CCCN2S(=O)(=O)c2ccc(C)cc2)cc1 (configuration not stated)	i	i	i	i	i	i	nt	nt	nt	nt	nt	nt
COC(CNC(=O)c1ccc2c3c(onc13)-c1ccccc1C2=O)OC	i	i	i	230	i	i	nt	nt	nt	nt	nt	i
CC(=O)n1cc(/C=N/NC(=O)c2ccccc2O)c2ccccc21	i	i	i	i	i	i	nt	nt	nt	nt	nt	nt
O=C(Nc1cccc(C(F)(F)F)c1)Oc1ccc(Cl)c2cccnc12	i	i	i	202	i	i	nt	nt	nt	nt	nt	i
O=C(Cc1cccs1)N1CCN=C1SCc1ccccc1F	i	i	i	i	i	i	nt	nt	nt	nt	nt	nt
Cc1cccc(C)c1NC(=O)CNC(=O)CCCN1C(=O)c2cccc3cccc(c23)C1=O	182	449	i	375	414	i	i	i	i	i	i	nt
COc1ccc(-c2cc(C(F)(F)F)nc(S(C)(=O)=O)n2)cc1	i	i	i	155	i	i	nt	nt	nt	nt	nt	i
O=C(Nc1cccc(F)c1)N1CCC(n2c(=O)[nH]c3ccccc32)CC1	i	i	i	i	i	i	nt	nt	nt	nt	nt	nt
CC1(C)Cc2c(cnn2-c2ccc(F)cc2)C(NC(=O)CN2CCCCC2=O)C1 (configuration not stated)	i	i	i	i	i	i	nt	nt	nt	nt	nt	nt
COc1ccc2c(C(F)(F)F)cc(=O)oc2c1C	i	i	i	i	i	i	nt	nt	nt	nt	nt	nt
COc1ccc(C(=O)NC(=S)NNC(=O)c2cnccn2)cc1OC	i	i	i	155[may fluoresce green]	i	i	168	155	i	i	i	i

Bioassay records from PubChem BioAssay.
